Data: PubChem BioAssay AID2606 (The Scripps Research Institute Molecular Screening Center, 2010)
Screen size: about 320,000 compounds; about 160 (0.05%) were called active. The sample holds actives, similar compounds and a random draw of the others, so the mix is not that of the screen. No stated cut-off is given here; in the data, active means inhibition above about 38%; inactive means the rest.

The compounds below were run against Serine protease Rv3671c (Mycobacterium tuberculosis (strain ATCC 25618 / H37Rv)) (UniProt P9WHR9) (assay: Rv3671c serine protease inhibitors, primary screen, biochemical, fluorescence polarization, M. tuberculosis H37Rv (AID 2606;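 further: extracellular domain of Rv3671c used as enzyme; 0% = enzyme with DMSO and 100% = no enzyme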)). Conditions: at 5.96 µM; hits give high values.
Chain of Serine protease Rv3671c (Mycobacterium tuberculosis (strain ATCC 25618 / H37Rv)) (P9WHR9 whole entry, looked up, the tested form may be a part): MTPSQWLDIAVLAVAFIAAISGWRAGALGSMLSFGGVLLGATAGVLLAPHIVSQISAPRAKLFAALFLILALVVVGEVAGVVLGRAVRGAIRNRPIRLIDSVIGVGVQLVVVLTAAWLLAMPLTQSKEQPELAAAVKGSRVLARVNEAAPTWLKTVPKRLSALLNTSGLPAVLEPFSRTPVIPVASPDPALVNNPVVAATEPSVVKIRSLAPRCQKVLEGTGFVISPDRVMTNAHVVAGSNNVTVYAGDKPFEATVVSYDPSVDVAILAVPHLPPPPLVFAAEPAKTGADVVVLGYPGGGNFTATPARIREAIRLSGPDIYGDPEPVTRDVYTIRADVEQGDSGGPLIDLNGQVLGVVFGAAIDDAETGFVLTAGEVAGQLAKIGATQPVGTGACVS
With `COC(=O)COc1cccc2c(=O)n(CC(=O)NCc3ccccc3)ccc12` the inhibition was -8.57% (inactive).
`C=C1C2C[C@H](O)C(C)(C)[C@@]2(O)[C@H](O)C[C@]23C[C@@](C)(O)[C@H](CC[C@H]12)[C@H]3O` (stereo not given in full) was tested, and the inhibition was 8.16% (inactive).
`Cc1ccc(S(=O)(=O)NC(=O)COc2ccccc2C)cc1` was tested, and the inhibition was 7.88% (inactive).
For `COc1ccc(NC(=O)C(C)SCc2ccccc2)cc1` (stereo not given), the inhibition was 0.17% (inactive).
For `CCOc1ccccc1NC(=O)C1CCCN(S(=O)(=O)c2ccccc2)C1` (stereo not given), the inhibition was -17.1% (inactive).
In the case of `O=C(CSc1nnc(-c2ccoc2)o1)N1CCOCC1`, the inhibition is reported as 6.68% (inactive).
For `COc1ccc(O[C@H]2C=C[C@@H](c3ccccc3)O[C@@H]2CO/N=C/C[C@@H]2C=C[C@H](OC(C)=O)[C@@H](COC(C)=O)O2)cc1`, the inhibition was -1.84% (inactive).
For `CCCCNC(=O)C1(c2ccc(OC)cc2)CCOCC1`, the inhibition was 1.73% (inactive).
In the case of `Cc1cc(NC(=O)CN2C(=O)NC(CC(C)C)C2=O)no1` (stereo not given), the inhibition is reported as 2.81% (inactive).
For `COc1ccc(Br)cc1CN1CCN(C(=O)c2cccc(OC)c2OC)CC1`, the inhibition was -2.08% (inactive).
In the case of `O=C1CN(C(=O)COc2c(Cl)cccc2Cl)c2ccccc2N1`, the inhibition is reported as 0.62% (inactive).
In the case of `CCOc1ccc(S(=O)(=O)N2CCC(c3ccccc3)CC2)cc1C(=O)O`, the inhibition is reported as 2.59% (inactive).
`COP1(=O)C[C@@H](O)[C@@H](O)[C@@H](COCc2ccccc2)O1` (stereo not given in full) was tested, and the inhibition was -2.74% (inactive).
With `COC(=O)c1cccc(N(CC(=O)NCC2CCCO2)C(=O)CCC(=O)Nc2cc(C)on2)c1` (stereo not given) the inhibition was -6.9% (inactive).
For `COCCNc1nc2nonc2nc1N1CCCC1c1nccs1` (stereo not given), the inhibition was -4.76% (inactive).
`O=C(COC(=O)c1cc(=O)[nH]c2ccccc12)Nc1nc(-c2cccc(Br)c2)cs1` was tested, and the inhibition was -76% (inactive).
With `C/C(=N\NC(=O)NC1CCCCC1)c1ccc(OC(F)F)cc1OC(F)F` the inhibition was -2.17% (inactive).
With `CCn1ncc(CNC(=O)C2(C)CC2(Br)Br)c1C` (stereo not given) the inhibition was -2.88% (inactive).
`C/C=C/C=C/C(=O)OCC(=O)Nc1ccc(Cl)cc1` was tested, and the inhibition was -1.55% (inactive).
With `COc1cccc(CNC(=O)Cn2c(=O)oc3cc(S(=O)(=O)N4CCCCC4)ccc32)c1` the inhibition was -26.5% (inactive).
`Cc1ccccc1CSc1nnc(CCCCCNC(=O)OC(C)(C)C)o1` was tested, and the inhibition was -2.88% (inactive).
For `O=C1c2ccccc2C(=O)N1CCc1nn[nH]n1`, the inhibition was -7.39% (inactive).
For `Cc1nc2nc[nH]n2c(=O)c1NC(=O)c1cccc(OCC(C)C)c1`, the inhibition was 2.66% (inactive).
With `O=C(CCc1nnc2ccc(NCc3ccccc3Cl)nn12)NCC1CCN(C2CCCC2)C1` (stereo not given) the inhibition was -2.3% (inactive).
`Cc1ccccc1CCN(CC(=O)NC1CCCCC1)C(=O)c1csnn1` was tested, and the inhibition was -0.33% (inactive).
With `COc1ccccc1OCCNCC(O)COc1cccc2[nH]c3ccccc3c12` (stereo not given) the inhibition was -3.15% (inactive).
`COc1ccccc1NC(=S)N1CCN(C(c2ccccc2)c2ccccc2)CC1` was tested, and the inhibition was -3.52% (inactive).
For `COc1ccc(CCNC(=O)C2CC3Cn4c(nc5cc(C)c(C)cc54)C3N2C)cc1` (stereo not given), the inhibition was -15.6% (inactive).
In the case of `CC(=O)c1ccc(N2CCN(C(=O)CCNC(=O)Cn3ccc4ccccc4c3=O)CC2)cc1`, the inhibition is reported as -8.01% (inactive).
In the case of `O=C(O)c1ccc2c(=O)n3c(nc2c1)/C(=C/c1ccc(Cl)c([N+](=O)[O-])c1)CC3`, the inhibition is reported as 8.14% (inactive).
With `O=S(=O)(NC1CC2CCC1C2)c1ccc(Cl)cc1` (stereo not given) the inhibition was 0.26% (inactive).
With `Cc1cnc(C(=O)N2CCCC(C(=O)c3ccc(C(F)(F)F)cc3)C2)cn1` (stereo not given) the inhibition was -4.62% (inactive).
For `C[C@@H](C(=O)Nc1ccc2ccccc2c1)[C@@H]1C[C@@]1(C)[C@@H](NC(=O)c1cccnc1)c1ccccc1`, the inhibition was -17.9% (inactive).
In the case of `Cc1ccc(NC(=O)C2(N3CCC3=O)CCCCC2)cc1`, the inhibition is reported as 3.63% (inactive).
In the case of `Cn1nnnc1SCC(=O)NNC(=O)c1ccc(Br)cc1`, the inhibition is reported as -1.13% (inactive).
In the case of `Cc1noc(C)c1NC(=O)Nc1ccc2c(c1)C(=O)N([C@H](C)CO)C[C@H](C)[C@@H](CN(C)C(=O)Nc1ccc(C(F)(F)F)cc1)O2`, the inhibition is reported as 0.65% (inactive).
`CCS(=O)(=O)N1Cc2ccccc2CC1C(=O)Nc1nc2ccc(F)cc2s1` (stereo not given) was tested, and the inhibition was -18.8% (inactive).
`CC(C)(C)S(=O)(=O)c1ccccc1-c1noc(-c2ccccc2)c1C(N)=O` was tested, and the inhibition was 8.18% (inactive).
In the case of `C=C1CCC(N(O)c2cc(C)on2)C(=C)CCC2C1CC2(C)C` (stereo not given), the inhibition is reported as -8.68% (inactive).
With `O=C(O)C1=NN(c2c(F)c(F)cc(F)c2F)C(=O)CC1` the inhibition was -8.71% (inactive).
For `O=C(CNC(=O)c1ccccc1F)OCC(=O)c1c[nH]c2ccccc12`, the inhibition was 3.57% (inactive).
With `COc1ccccc1C(=O)Nc1ccc(OCC(=O)N2CCCCC2)cc1` the inhibition was -8.76% (inactive).
`CCOC(=O)[C@@H]1[C@H]2COc3ccc(Br)cc3[C@H]2N2C(=O)N(c3ccc(C)cc3)C(=O)[C@@]12C` was tested, and the inhibition was 0.17% (inactive).
With `CC(C)(C)NS(=O)(=O)NC(=O)C1=C(N2CCCC2)COC1=O` the inhibition was -1.86% (inactive).
`CNC(=O)/C(C#N)=C/c1c(F)cccc1Cl` was tested, and the inhibition was -0.68% (inactive).
`COc1ccc(NC(=O)C2C3CCC(O3)C2C(=O)O)cc1OC` (stereo not given) was tested, and the inhibition was -2.75% (inactive).
For `CCOc1ncccc1C(=O)OCC(=O)c1c[nH]c2ccccc12`, the inhibition was 2.18% (inactive).
For `CCOc1ccc(CN(C)C(=O)c2ccc(=O)[nH]c2)cc1`, the inhibition was 0.46% (inactive).
With `COCCn1c(SCC(=O)c2[nH]c(C)c(C(C)=O)c2C)nc2ccccc2c1=O` the inhibition was 1.17% (inactive).
With `CN(Cc1ccccc1)C(=O)COC(=O)c1ccccc1Nc1ccccc1` the inhibition was -5.06% (inactive).
`O=S1(=O)CC(NCc2ccccc2)C(Nc2ccc(Cl)cc2)C1` (stereo not given) was tested, and the inhibition was -2.48% (inactive).
`Cc1ccc(S(=O)(=O)N[C@@H](Cc2ccccc2)C(=O)N2CCC(C(=O)N[C@H](C(=O)O)C(C)O)CC2)cc1` (stereo not given in full) was tested, and the inhibition was -3.25% (inactive).
In the case of `O=C1NC[C@@H](Cc2ccc(O)cc2)N(CCc2cccc(F)c2)C1=O`, the inhibition is reported as 5.74% (inactive).
In the case of `Cc1cc(NC(=O)CCC(=O)N(Cc2ccccc2)C(C(=O)NC2CCCC2)c2ccc(C)o2)no1` (stereo not given), the inhibition is reported as -5.73% (inactive).
For `C=CC(COCc1ccccc1)N(CC(=O)OC)S(=O)(=O)c1cc(Br)ccc1OC` (stereo not given), the inhibition was 0.38% (inactive).
`O=[N+]([O-])c1ccc2nc(-c3ccccn3)[nH]c2c1` was tested, and the inhibition was 4.37% (inactive).
`CC(c1nnc(SCC(=O)Nc2sccc2C#N)n1-c1ccc(Cl)cc1)N(C)C` (stereo not given) was tested, and the inhibition was 3.82% (inactive).
In the case of `O=C(NCc1ccccc1)[C@@H]1CSC2c3ccccc3C(=O)N21` (stereo not given in full), the inhibition is reported as 5.62% (inactive).
In the case of `COc1ccc(/C=N/N=C/c2c[nH]c(=O)c(C#N)c2Nc2ccccc2)cc1`, the inhibition is reported as -1.73% (inactive).
`Cc1cc(O)ccc1NC1=CC(=O)CC(C)(C)C1` was tested, and the inhibition was -4.53% (inactive).
For `Cc1c(Br)c([N+](=O)[O-])nn1CC(=O)Nc1sc2c(c1C(=O)OC(C)C)CCC(C)C2` (stereo not given), the inhibition was -2.96% (inactive).
With `CC(C)CCNC(=O)c1cccnc1Sc1ccccc1` the inhibition was -12.3% (inactive).
In the case of `O=C(Cn1ccc([N+](=O)[O-])n1)NCc1cccs1`, the inhibition is reported as 2.31% (inactive).
With `CN=C1C=C/C(=N/N=c2\ccn(O)cc2C)C=C1C` the inhibition was -17.4% (inactive).
`Cn1sc(=O)c2cc(S(=O)(=O)NC3CC3)ccc21` was tested, and the inhibition was -8.37% (inactive).
`CCN1CC=C2C(C#N)=C(N)C(C#N)(C#N)[C@H](c3ccoc3)[C@H]2C1` was tested, and the inhibition was 3.86% (inactive).
In the case of `COc1cc(C(=O)NCc2ccncc2)cc(Br)c1OCc1ccccc1`, the inhibition is reported as -8.67% (inactive).
For `CCOc1ccc(/C=C(/NC(=O)c2ccccc2)C(=O)NCCC(=O)O)cc1`, the inhibition was -7.39% (inactive).
`C/C(=N\NC(=O)c1ccc(CSc2nc(C)cc(C)n2)cc1)C1CCCCC1` was tested, and the inhibition was -1.11% (inactive).
In the case of `COc1cccc(/C=C2\SC(=N)N(c3ccc(F)cc3)C2=O)c1`, the inhibition is reported as 7.8% (inactive).
`C[C@@H]1NC(=O)[C@@]2(C)[C@@H](c3ccccc3)[C@H]3COc4ccccc4[C@@H]3N2C1=O` was tested, and the inhibition was -7.74% (inactive).
With `COc1cc([N+](=O)[O-])cc([N+](=O)[O-])c1NC(=O)N1CCOCC1` the inhibition was 0.53% (inactive).
`OC(c1ccccc1)c1nccn1Cc1ccccc1` (stereo not given) was tested, and the inhibition was 0.91% (inactive).
For `CCOc1ccc(S(=O)(=O)N(CC(=O)NCC(F)(F)F)Cc2ccco2)cc1`, the inhibition was 4.73% (inactive).
In the case of `CN(C)C(=O)N=NC(=O)N(C)C`, the inhibition is reported as -1.83% (inactive).
For `Cn1cnc(S(=O)(=O)Nc2ccc3c(c2)OCCO3)c1`, the inhibition was -5.54% (inactive).
For `C[C@H](NS(=O)(=O)c1ccc(Cl)cc1)C(=O)OCC(=O)N1CCOCC1`, the inhibition was 3.78% (inactive).
For `CC(Sc1nnc(Cc2ccc([N+](=O)[O-])cc2)o1)C(N)=O` (stereo not given), the inhibition was -0.21% (inactive).
In the case of `O=C(O)c1ccn(COc2ccc(Br)cc2)n1`, the inhibition is reported as 5.52% (inactive).
For `OC(COCc1ccco1)CN1CCN(c2ccccc2)CC1` (stereo not given), the inhibition was 5.86% (inactive).
With `O=S(=O)(c1cc(Cl)ccc1Cl)N1CCN(Cc2ccco2)CC1` the inhibition was -5.87% (inactive).
For `Cc1ccn2c(=O)c(NC(=O)c3cccc4ccccc34)c(C)nc2c1`, the inhibition was -5.92% (inactive).
For `O=C(CN1C(=O)NC2(CCCC2)C1=O)OCCOc1ccc(F)cc1`, the inhibition was 0.5% (inactive).
In the case of `CCC(=NC1CC(C)(C)NC(C)(C)C1)C1=C(O)CC(C)(C)CC1=O`, the inhibition is reported as -1.22% (inactive).
In the case of `CCOc1ccc(N(CC(=O)Nc2cccc(OC)c2)S(C)(=O)=O)cc1`, the inhibition is reported as -3.74% (inactive).
In the case of `NNC(=O)c1cnn(-c2ccccc2)c1C(F)(F)F`, the inhibition is reported as 2.2% (inactive).
In the case of `NS(=O)(=O)c1ccc(NC(=S)Nc2ccc(Br)c(Cl)c2)cc1`, the inhibition is reported as -3.02% (inactive).
In the case of `C=CCn1c(=S)[nH]c2scc(-c3ccco3)c2c1=O`, the inhibition is reported as 6.27% (inactive).
For `CC(=O)OCCOCn1cnn2c(=O)c(Br)c(C)nc12`, the inhibition was 9.74% (inactive).
For `COc1cccc(C2SCC(=O)N2c2cccc(C)c2)c1OC` (stereo not given), the inhibition was 0.16% (inactive).
